# Screens (PubChem)
# This is a sample that favours compounds with a hit; in the whole collection about 1.4% have one here.
# EPAC2 agonist: qHTS for Agonist of cAMP-regulated guanine nucleotide exchange factor 4 (EPAC2): primary screen. Rap guanine nucleotide exchange factor 4 (Homo sapiens), Q8WZA2. EPAC2 activation, biochemical qHTS; response scale: 100% = 6.5 mM cAMP response. Potency, µM (top dose mostly 154 µM), most hits filed as activators. hit rate 0.079% among 360,000; note: nearly all actives have a fitted effect of over 50% in size
#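 qHTS, titration series. 100 nM EPAC2 / 250 nM Rap1B-BODIPY-GDP / 50 uM GDP; RT; ex 480/em 540 nm, 5-min reads to 30 min. Norm. to 6.5 mM cAMP = activation.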
# EPAC1 agonist: qHTS for Agonist of cAMP-regulated guanine nucleotide exchange factor 3 (EPAC1): primary screen | EPAC1 agonist qHTS, biochemical assay; response scale: 100% = response to 6.5 mM cAMP | Potency, µM (top dose mostly 154 µM), actives largely listed as activators | hit rate 0.073% among 360,000; note: nearly all actives have a fitted effect of over 60% in size
# Target sequence (O95398 whole entry, looked up): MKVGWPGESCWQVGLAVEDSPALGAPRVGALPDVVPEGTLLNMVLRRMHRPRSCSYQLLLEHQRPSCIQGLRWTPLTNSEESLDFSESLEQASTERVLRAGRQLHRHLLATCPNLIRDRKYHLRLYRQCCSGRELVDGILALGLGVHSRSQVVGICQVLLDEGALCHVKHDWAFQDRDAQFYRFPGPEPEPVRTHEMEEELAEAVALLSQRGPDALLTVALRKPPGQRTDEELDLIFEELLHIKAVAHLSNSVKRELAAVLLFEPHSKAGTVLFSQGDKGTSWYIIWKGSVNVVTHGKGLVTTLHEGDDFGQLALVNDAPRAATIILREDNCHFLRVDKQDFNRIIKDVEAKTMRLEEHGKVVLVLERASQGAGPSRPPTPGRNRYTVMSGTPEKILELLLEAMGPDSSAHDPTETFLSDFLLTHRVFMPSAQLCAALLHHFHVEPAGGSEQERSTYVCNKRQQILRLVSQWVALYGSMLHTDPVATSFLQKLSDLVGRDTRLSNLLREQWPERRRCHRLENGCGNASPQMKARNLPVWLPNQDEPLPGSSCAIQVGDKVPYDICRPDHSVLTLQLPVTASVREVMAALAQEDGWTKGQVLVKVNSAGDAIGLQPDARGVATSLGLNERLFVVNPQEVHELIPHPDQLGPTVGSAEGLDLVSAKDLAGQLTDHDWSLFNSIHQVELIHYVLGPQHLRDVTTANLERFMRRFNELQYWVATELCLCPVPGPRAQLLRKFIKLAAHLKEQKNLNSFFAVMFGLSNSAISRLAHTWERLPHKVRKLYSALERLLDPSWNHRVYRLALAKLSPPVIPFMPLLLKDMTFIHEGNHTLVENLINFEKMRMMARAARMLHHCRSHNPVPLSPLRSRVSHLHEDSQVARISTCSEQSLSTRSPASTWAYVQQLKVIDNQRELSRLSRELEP
#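 Read-out is the fluorescence drop as BODIPY-GDP leaves Rap1B (480 nm excitation, 540 nm emission), recorded every 5 minutes over 30 minutes. Reactions held 100 nM EPAC1, 250 nM Rap1B–BODIPY-GDP and 50 uM GDP, with 6.5 mM cAMP setting full activation.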
# EPAC2 antagonist: qHTS for Antagonist of cAMP-regulated guanine nucleotide exchange factor 2 (EPAC2): primary screen; Rap guanine nucleotide exchange factor 4 (Homo sapiens), Q8WZA2; EPAC2 GEF exchange of Rap1B-BODIPY-GDP, fluorescence; Potency, µM (series often up to 114 µM), most hits filed as inhibitors; hit rate 0.18% among 360,000; note: nearly all actives have a fitted effect of over 45% in size
# KCNH2 3.1 inh: qHTS for Inhibitors of KCHN2 3.1: Mutant qHTS | activity change, % (tested at about 1.8 µM) | hit rate 0.95% among 340,000 | AID 720553, 2013 | U2OS KCNH2 3.1, thallium flux FluxOr; stronger effect = lower value | Potassium voltage-gated channel subfamily H member 2, brain isoform KCNH2 3.1 (human);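 active = maximum activity change below -70%; inconclusive = maximum activity change from -70% to -50%; inactive = maximum activity change above -50%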;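 note: thallium influx rate constant from kinetic fluorescence after stimulation buffer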
#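 Measured as rate of thallium-driven FluxOr signal in transduced U2OS cells carrying the 3.1 channel, read kinetically for 2 min upon stimulation; values are rate constants scaled to DMSO control wells.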
# EPAC1 antagonist: qHTS for Antagonist of cAMP-regulated guanine nucleotide exchange factor 3 (EPAC1): primary screen; Rap guanine nucleotide exchange factor 3 (Homo sapiens), O95398; EPAC1 GEF assay, Rap1b-BODIPY-GDP exchange fluorescence; Potency, µM (titrated, usually from 115 µM), actives largely listed as inhibitors; hit rate 0.14% among 360,000; note: nearly all actives have a fitted effect of over 50% in size
# hERG WT inh: qHTS for Inhibitors of KCHN2 3.1: Wildtype qHTS; Voltage-gated inwardly rectifying potassium channel KCNH2 (Homo sapiens), Q12809; U2OS, BacMam KCNH2, thallium flux FluxOr; stronger effect = lower value; activity change, % at 1.84 µM; hit rate 0.37% among 340,000;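 active = maximum activity change below -70%; inconclusive = maximum activity change between -70% and -50%; inactive = maximum activity change above -50%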
#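 U2OS cells transduced with wild-type KCNH2 virus are loaded with FluxOr dye for 45 min, and thallium flux is measured in kinetic reads before and after stimulation buffer. Rate constants are normalized to DMSO controls.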
# Hits are given with their value; 0 = inactive; ? = inconclusive; - = no result shown. Unless noted, calls come from the whole dose curve; as a rule, active = well fitted curve in the direction sought with a large enough effect; inconclusive = small, poorly fitted or top-dose-only effect, or another doubt; inactive = no such curve, though single readings can be large; an effect the other way counts as inactive or inconclusive.
SMILES,EPAC2 agonist,EPAC1 agonist,EPAC2 antagonist,KCNH2 3.1 inh,EPAC1 antagonist,hERG WT inh
COC(C(=O)NNS(=O)(=O)c1ccc([N+](=O)[O-])cc1)c1ccccc1 (stereo not given),0,0,0,0,0,0
CCn1c(/C(C#N)=N/O)nc2ccccc21,0,0,0,-81,0,-115
Cc1cccc(NC(=O)CNC(=O)CSc2nnc(C(F)(F)F)n2C)c1C,0,0,0,-186,0,-130
CCCN(CCC)S(=O)(=O)c1ccc(NC(=O)COc2ccccc2)cc1,0,0,0,0,0,0
N#C/C(C(=O)N1CCCCC1)=C1\Nc2ccccc2S1,0,0,0,0,0,0
CC(C)c1cc(Cn2c3ccccc3c(=O)n2C(C)Cn2cc(CCc3ccccc3)nn2)on1 (stereo not given),0,0,0,-,0,-
COc1ccc(O)cc1CN1CCN(c2ncc(Cc3ccccc3)cn2)CC1,0,0,0,-,0,-
O=C1CCCC2=C1C1(CCCC1)N=C(Nc1nc3cc(-c4ccccc4)ccc3o1)N2,0,0,0,-,0,-
Cn1c(=S)c2[nH]c(SCC3CCCO3)nc2n(C)c1=O (stereo not given),0,0,0,0,0,0
COc1ccccc1N1C(=O)C2C(C(=O)c3ccccc3)=NN(c3ccccc3)C2C1=O (stereo not given),0,?,0,0,0,0
COc1ccc([C@H]2[C@@H](C#N)[C@H](C#N)N3CCCN23)cc1,0,0,0,-98,0,0
COc1ccc2noc3c2c1C(=O)c1ccccc1-3,?,100µM,0,0,0,0
Cc1noc(C)c1CSc1nc2sc3c(c2c(=O)n1C)CCCC3,0,0,0,-102,0,0
CCC1CCC(N2CCN(c3ccc([N+](=O)[O-])cc3)CC2)CC1 (stereo not given),0,0,0,-101,0,-124
O=C(Nc1ccc(F)cc1)C(c1cc2ccccc2o1)N1CCN(C(=O)c2ccco2)CC1 (stereo not given),0,0,0,-,0,-
N#Cc1c(-c2ccccc2)nc(SCc2ccc(Cl)cc2)[nH]c1=O,0,0,?,0,79µM,0
Cc1cccn2c(NCc3ccc4c(c3)OCO4)c(-c3ccc(O)cc3)nc12,0,0,0,-94,0,0
O=c1[nH]c(C2CCN(S(=O)(=O)c3cccc([N+](=O)[O-])c3)CC2)nc2c1nnn2Cc1ccccc1,0,0,0,0,0,0
O=C(CN1CCC(C(O)(c2ccccc2)c2ccccc2)CC1)Nc1ccccc1,0,0,0,-80.2,0,0
COC(=O)c1sccc1NC(=O)c1ccc(OC)cc1OC,0,0,0,-176,0,-246
CC(C)C(NC(=O)c1ccccc1)C(=O)OCC(=O)N1CCN(c2ccccc2)CC1 (stereo not given),0,0,0,0,0,0
Cc1cc(Sc2nnc(N)s2)c2ccccc2n1,0,0,0,-77.8,?,0
Cc1ccc(NC(=O)C2CCCN(C(=O)c3ccc(Cl)cc3)C2)cc1 (stereo not given),0,0,0,0,0,0
Cc1ccc(NC(=O)c2cccc(S(=O)(=O)Nc3c(C)n(C)n(-c4ccccc4)c3=O)c2)cc1C,0,0,0,0,0,0
Cc1ccc(NC(=O)C2CCCN(C(=O)c3ccc(Cl)cc3)C2)cc1C (stereo not given),0,0,0,-122,0,0
CCOC(=O)/C(N=Nc1ccc2c(c1)OCO2)=C(\C)O,0,0,0,0,0,0
O=C1c2ccccc2C(c2nnnn2Cc2ccccc2)N1Cc1ccc2c(c1)OCO2 (stereo not given),0,0,0,-,0,-
